Source: PubChem BioAssay (several laboratories)
Platelet DG rel: modulates dense granule release in human platelets | human platelet-rich plasma, SFLLRN dense granule ATP release, luminescence | inhibition, %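 (compounds screened at 7.5 µM in platelet-rich plasma)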 | 300,000 compounds, 0.22% hits;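 active means mean replicate score, as percent of positive control, at or above 50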
NTR1 agonist: agonists of human neurotensin receptor NTR1; NTR1-U2OS beta-arrestin-GFP spot imaging, agonist mode; activation, % at 20 µM; 330,000 compounds, 0.17% hits; AID 493036;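 active means activation at or above 40% of the spot to cytoplasm intensity ratio, with at least 20 cells analyzed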
Target sequence (P30989 whole entry, looked up): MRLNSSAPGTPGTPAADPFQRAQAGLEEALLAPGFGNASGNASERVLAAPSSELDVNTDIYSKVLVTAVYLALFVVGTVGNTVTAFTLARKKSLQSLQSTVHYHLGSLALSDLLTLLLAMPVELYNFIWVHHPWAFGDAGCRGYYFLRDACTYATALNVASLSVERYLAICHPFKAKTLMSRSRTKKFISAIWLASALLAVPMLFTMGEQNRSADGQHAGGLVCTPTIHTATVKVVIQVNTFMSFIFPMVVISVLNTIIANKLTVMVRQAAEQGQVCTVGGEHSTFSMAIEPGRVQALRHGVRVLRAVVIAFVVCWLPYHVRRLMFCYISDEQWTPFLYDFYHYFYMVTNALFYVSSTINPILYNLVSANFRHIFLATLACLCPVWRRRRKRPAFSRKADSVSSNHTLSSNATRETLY
HIF activator: HIF pathway transcriptional activation. 300,000 compounds, 0.32% hits. U2OS HRE-luciferase reporter, luminescence; normalized: DMSO 0%, desferrioxamine 100%. activation, % at 7.5 µM (by protocol). AID 1910;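 active means mean activation of at least 10% of the iron chelator positive control signal, with at least half of replicates also reaching 10%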
Large screens that a line does not name were inactive. Only some compounds are listed: those with a hit (about 0.63% of all), similar ones and a draw of the others.

O=C(/C=C/c1cn(-c2ccccc2)nc1-c1ccccc1)Nc1ccc(C(=O)O)cc1	HIF activator 16
COc1ccccc1NC(=S)N(Cc1ccccc1)Cc1cccnc1	none
O=C(Nc1ccccn1)c1ccc(C(=O)c2ccccc2)cc1	none
S=C1NC2=C(CCCC2=C2SCCCS2)C(c2ccccc2)N1 (stereo not given)	none
Cc1[nH]c(=O)[nH]c(=O)c1/C=N/NC(=O)CCNC(=O)OC(C)(C)C	Platelet DG rel 76.5
OC(COc1ccc(Cl)cc1)CN1C2=NCCCN2c2ccccc21 (stereo not given)	none
O=C(COc1ccc(C(=O)O)cc1)Nc1cccc(C(F)(F)F)c1	none
Cc1ccccc1-c1noc(-c2ccc(Cl)cc2)n1	none
COc1cc(C(=O)Oc2ccccc2/C=N/NC(=O)c2ccc(C)c(Cl)c2)cc(OC)c1OC	none
CCCCOC(=O)CCc1c(C)[nH]c(=O)c(C#N)c1C	Platelet DG rel 60.8
O=c1onc(-c2ccc(Cl)cc2)n1Cc1ccc(F)cc1	none
Cc1ccccc1NC(=S)c1ccc2ccccc2n1	Platelet DG rel 54
COc1ccc(NC(=O)C(=O)Nc2cccc3ccccc23)c(OC)c1	none
COc1ccc(CNC(=O)C(=O)NCC2OCCN2S(=O)(=O)c2ccc(OC)c(OC)c2)cc1 (stereo not given)	none
Cn1c(N)c(C(=O)COC(=O)/C=C/c2cccc(Br)c2)c(=O)n(C)c1=O	none (no result: Platelet DG rel, HIF activator)
CCN(CC(=O)Nc1ccc(NC(C)=O)cc1)C(=O)Cc1cccc2ccccc12	none
CCOc1ccc(N/C=C/C(=O)c2ccccc2)c([N+](=O)[O-])c1	Platelet DG rel 85
OCCNc1cnc2ccccc2n1	none
O=C(CN(c1cccc([N+](=O)[O-])c1)S(=O)(=O)c1ccccc1)NCc1ccccc1	Platelet DG rel 57.4
COc1ccc(NC(=S)N2CCN(C)CC2)cc1	none
COc1ccc(/C=N/NC(=O)c2ccoc2C)cc1OC	none
NC(=S)N/N=C/c1ccc(C23CC4CC(CC(C4)C2)C3)cc1	NTR1 agonist 44.0
OCCN1CCN(CC(O)COc2ccc(Cl)cc2)CC1 (stereo not given)	Platelet DG rel 50.3
COc1ccc(NC(=O)CNC(=O)Cc2cccc3ccccc23)c(OC)c1	HIF activator 93.5
NC(=O)CC(NC(=O)c1ccccc1)c1ccc(NCc2ccccn2)c([N+](=O)[O-])c1 (stereo not given)	none
Cc1cccc(-c2nsc(SCC(=O)c3ccc(Cl)cc3)n2)c1	HIF activator 227.9
O=C(CSc1nnc2c3ccccc3c3ccccc3c2n1)Nc1ccccc1	none
CN(C)CCCN(C(=O)c1cc2ccccc2oc1=O)c1nc2ccc(F)cc2s1	none
CN(C(=O)Cn1nnc(-c2cccc(C(F)(F)F)c2)n1)C1CCCCC1	Platelet DG rel 70
COc1ccc(-c2cc3ccc(O)cc3oc2=O)cc1OC	Platelet DG rel 71
CCN(CC)c1ccc2c(C)c(Cl)c(=O)oc2c1	none
COc1ccc2cc3cc(C(=O)N4CCN(c5ccccn5)CC4)oc3nc2c1	HIF activator 55.6
O=C(CNC(=O)c1ccccc1Br)N/N=C/c1cc(Br)ccc1O	HIF activator 21
COc1ccc(CC(=O)c2ccc(OC3OC(CO)C(O)C(O)C3O)cc2O)cc1 (stereo not given)	none
CCNC(=S)NNC(=O)c1cc(-c2ccc(OC)cc2)nc2ccccc12	Platelet DG rel 111
COc1ccccc1C(O)c1nccn1C (stereo not given)	none
CCN(C(=O)CSc1nc(C)cc(=O)[nH]1)C1CCCCC1	none (no result: Platelet DG rel, HIF activator)
CCCCCc1c2c(cc(O)c1C(=O)O)OC(=O)c1c(cc(OC)cc1C(=O)CCCC)O2	none
CCn1c(=O)cc(SCC(=O)Nc2ccc(C)cn2)c2ccccc21	none
COc1ccc(O)c(/C=C2/SC(=S)N(Cc3ccccc3)C2=O)c1	none
Cc1ccc(Nc2nc(N)nc(CN3CCC(C)CC3)n2)c(C)c1	none
CCOC(=O)c1c(C)c(C(=O)Nc2ccc3c(c2)OCO3)c(C)n1C	none
CNNC(=O)C(C)NC(=O)c1ccc(Br)cc1 (stereo not given)	HIF activator 38.4
CCC1(C)Cc2nc3[nH]c(=S)n(-c4ccc(C)cc4)c(=O)c3cc2CO1 (stereo not given)	none
Cc1cc(C(=O)N/N=C/c2ccc3c(c2)OCO3)c(C)o1	none
CCOC(=O)Cc1nn(CC)c(=O)c2ccccc12	HIF activator 89.6
Cc1ccc2c(=O)c(C(=O)c3ccc(F)cc3)cn(CC(=O)NCc3ccco3)c2n1	none
COc1ccc2c(c1)CCc1sc(NC(=O)c3ccco3)nc1-2	none
Cc1occc1C(=O)N/N=C/c1ccc(OCc2ccccc2)cc1	none
Cc1nc2cc(NS(=O)(=O)c3cccc(F)c3)ccc2s1	none (no result: HIF activator)
COc1ccc(Nc2ccnc3ccccc23)cc1	none
CCOC(=O)c1sc(Nc2ccccc2)nc1C	none
CCn1c(SCC(=O)Nc2nncs2)nnc1-c1ccco1	HIF activator 34
C=CCN1C(=O)N(CC=C)c2cccc3cccc1c23	none
Oc1ccccc1-c1nc(NC2CCCC2)c2ccccc2n1	none
Cc1ccc(C)c(-c2cc(C(=O)Nc3cccc(C(=O)O)c3)c3ccccc3n2)c1	HIF activator 39
N#C/C(=C/c1cn(-c2ccccc2)nc1-c1cccc(OCc2ccccc2)c1)C(=O)NCCCn1ccnc1	none
COc1cccc2sc(Nc3nc(-c4ccccn4)cs3)nc12	HIF activator 94.1
COc1ccc(CC(=O)Nc2cccc(-c3nnc(-c4ccccc4)o3)c2)cc1OC	HIF activator 376.2 (no result: NTR1 agonist)
O=C(CCSCCC(=O)NCC1CCCO1)NCC1CCCO1 (stereo not given)	none
COC(=O)c1nnn(CC(=O)NC(=O)Nc2cccc(C)c2C)c1C(=O)OC	none
COc1ccc(-c2cc(C(F)(F)F)nc(S(=O)(=O)CCC(=O)N3CCOCC3)n2)cc1	Platelet DG rel 134
CCCCn1c(=O)c2c(O)cc(=O)oc2c2ccccc21	HIF activator 21.9
CSCC(=O)N1CCCC(N2CCN(c3ccc(F)cc3)CC2)C1 (stereo not given)	none
COc1cccc(OCCNC(=O)c2ccc(C)cc2)c1	none
CC(C)(C)NC(=O)C(c1cccs1)N(C(=O)c1csnn1)c1cccc(F)c1 (stereo not given)	none
CC1=Nc2ccccc2N=C(NC(=O)CSC(=S)N2CCN(C)CC2)C1c1ccccc1 (stereo not given)	none
Oc1ccc(/C=N/Nc2ccc(C(F)(F)F)cn2)cc1	none
CCN(C(=O)COC(=O)c1cc2c(s1)CCCC2)c1c(N)n(Cc2ccccc2)c(=O)[nH]c1=O	none (no result: Platelet DG rel, HIF activator)
C/C(=N\Nc1cc(-c2ccccc2)nc(-c2ccccc2)n1)c1ccc(O)c(C)c1	none
Oc1ccc(/C=N/Nc2ccc(C(F)(F)F)cn2)c(O)c1	HIF activator 15
O=C(O)c1ccc(-c2nnc(-c3ccccc3)o2)cc1	none
c1ccc(Nc2nc(-c3ccccn3)cs2)cc1	none
COC(=O)c1ccc(COc2ccc(/C=C(\C#N)c3nc4ccccc4[nH]3)cc2OC)o1	none
CC(=O)c1ccc(NC(=O)c2ccn[nH]2)cc1	Platelet DG rel 50.3
CCCOC(=O)C1=C(C)OC23OC(N)=C(C#N)C12C(=O)c1ccccc13 (stereo not given)	none
Cc1nc2sc(-c3ccccc3)cc2c(=O)n1-n1cccc1	none
Cc1occc1C(=O)N/N=C/c1ccc(-c2ccccc2)cc1	Platelet DG rel 93
CCn1c(SCC(=O)c2ccc(O)c(O)c2)nnc1-c1ccc(C)cc1	none
Nc1nc(F)nc2c1ncn2[C@@H]1O[C@H](CO)[C@@H](O)[C@H]1O	Platelet DG rel 77.3
